Out of some 2,000 compounds screened, about 250 (12%) were called active. Rule as the data show it: active = hERG blockade below about -20% or above about 20%; inactive = in between. Shown is part of a subset that was picked to be rich in actives.
biological target: Voltage-gated inwardly rectifying potassium channel KCNH2 (Homo sapiens) (UniProt Q12809); test: modulators of KCNH2 ion channel function, cellular (AID 376); settings: hERG-expressing cells, channel activity single-concentration screen; concentration not given here;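 also: 0% = buffer alone and 100% = reference blocker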
Sequence (Q12809 whole entry, looked up): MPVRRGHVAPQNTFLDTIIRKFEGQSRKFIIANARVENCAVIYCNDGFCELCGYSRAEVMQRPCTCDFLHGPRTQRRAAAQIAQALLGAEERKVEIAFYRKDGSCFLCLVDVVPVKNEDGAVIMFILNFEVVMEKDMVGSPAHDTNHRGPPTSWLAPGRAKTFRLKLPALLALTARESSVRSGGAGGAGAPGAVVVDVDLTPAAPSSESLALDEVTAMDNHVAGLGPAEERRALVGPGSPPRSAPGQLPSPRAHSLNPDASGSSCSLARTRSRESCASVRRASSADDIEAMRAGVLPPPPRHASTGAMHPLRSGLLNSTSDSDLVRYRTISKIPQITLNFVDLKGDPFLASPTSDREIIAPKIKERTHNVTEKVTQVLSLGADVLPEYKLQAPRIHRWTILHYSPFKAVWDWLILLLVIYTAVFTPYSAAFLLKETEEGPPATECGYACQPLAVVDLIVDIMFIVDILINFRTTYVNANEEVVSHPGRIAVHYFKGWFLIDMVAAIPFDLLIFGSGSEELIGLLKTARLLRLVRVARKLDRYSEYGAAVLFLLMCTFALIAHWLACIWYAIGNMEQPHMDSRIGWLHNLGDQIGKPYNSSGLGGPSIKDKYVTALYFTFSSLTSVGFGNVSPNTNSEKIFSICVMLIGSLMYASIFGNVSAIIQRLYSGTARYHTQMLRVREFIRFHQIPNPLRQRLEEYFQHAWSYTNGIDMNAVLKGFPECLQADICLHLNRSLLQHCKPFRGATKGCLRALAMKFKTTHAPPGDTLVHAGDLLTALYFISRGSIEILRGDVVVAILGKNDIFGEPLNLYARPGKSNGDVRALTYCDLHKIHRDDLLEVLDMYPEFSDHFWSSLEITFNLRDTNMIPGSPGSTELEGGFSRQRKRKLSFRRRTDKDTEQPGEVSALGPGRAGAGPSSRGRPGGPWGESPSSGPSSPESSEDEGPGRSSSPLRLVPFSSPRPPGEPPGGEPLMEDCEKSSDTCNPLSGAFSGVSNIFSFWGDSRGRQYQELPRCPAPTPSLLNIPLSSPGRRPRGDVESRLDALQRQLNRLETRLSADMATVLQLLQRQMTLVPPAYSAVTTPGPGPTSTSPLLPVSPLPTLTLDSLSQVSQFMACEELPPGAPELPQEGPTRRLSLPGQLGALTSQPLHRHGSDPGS

SMILES	hERG blockade
O=C(O)c1cscc1Cc1cccs1	-9.17% (inactive)
O=C(O)Cc1cc(Cl)ccc1O	-4.5% (inactive)
Nc1cc(S(=O)(=O)O)cc2ccc(S(=O)(=O)O)cc12	-2.77% (inactive)
COC(=O)CCC(C)C1CCC2C3CCC4CC(O)CCC4(C)C3CCC12C (stereo not drawn)	3.2% (inactive)
Cc1c2cnccc2c(C)c2c1c1ccccc1n2CCOC(=O)c1ccccc1	17.4% (inactive)
CN(C)CCCN1c2ccccc2C(C)(C)c2ccccc21	34.9% (active)
COc1cc2c(cc1O)C(c1cc(O)c(O)c(OC)c1)C(O)(C(=O)O)C(CO)C2O (stereo not drawn)	-2.14% (inactive)
CC(C)C1OC(=O)C=CC=CC=CC=CC=CCC(O)C(C)C(O)CC(O)CC(O)CC(O)CC(O)CC(O)CC(O)C=CC1C (stereo not drawn)	5.61% (inactive)
COc1ccc2c(c1)[n+]([O-])c(C(C)=NNC(N)=S)c(C)[n+]2[O-]	-7.37% (inactive)
NCC1OC(n2cnc3c(N)ncnc32)CC1O (stereo not drawn)	-23.5% (active)
S=C1SCN(C2CCCCCCCCCCC2)CN1C1CCCCCCCCCCC1	0.139% (inactive)
O=C(O)C(C1NCCS1)N1Cc2ccccc2C1 (stereo not drawn)	-7.98% (inactive)
O=C(O)C=C(C(=O)O)C12CCN3CC4=CCOC5CC(=O)NC1C5C4CC32 (stereo not drawn)	20.4% (active)
NC(N)=NC(N)=Nc1ccc(S(=O)(=O)O)cc1	-3.84% (inactive)
O=C(O)C1C2CC3C(OC(=O)C31)C2Br (stereo not drawn)	2.45% (inactive)
COc1cccc2c1C(=N)c1c(O)c3c(c(O)c1C2=O)CC(O)(C(C)=O)CC3OC1CC(N)C(O)C(C)O1 (stereo not drawn)	32.2% (active)
CS(=O)(=O)N(CC(=O)O)Cc1ccccc1	12.2% (inactive)
ClC(Cl)(Cl)C(N1CCN(c2ccccc2)CC1)N1CCN(c2ccccc2)CC1	3.84% (inactive)
CC1(CO)C(O)CCC2(C)C1CCC1CC3CC12CCC3(O)COC(=O)CN (stereo not drawn)	14.2% (inactive)
COc1ccc2nc3cc(Cl)ccc3c(Nc3ccc(O)c(CN4CCN(C)CC4)c3)c2c1	61.7% (active)
O=[N+]([O-])c1ccc2c(c1)Cc1cc(N=Cc3ccc4c(c3)OCO4)ccc1-2	-2.54% (inactive)
O=C1C=C(N2CCN(c3ccccn3)CC2)C(=O)c2c(O)ccc(O)c21	23.2% (active)
CC(SCc1ccccc1)C(=O)O (stereo not drawn)	3.31% (inactive)
CCC1CC(=O)N(SCC(N)C(=O)O)C1=O (stereo not drawn)	-6% (inactive)
CN(CCC(=O)O)S(=O)(=O)c1ccccc1	-22% (active)
O=C(O)C1C2C=CC(O2)C1C(=O)Nc1ccccc1 (stereo not drawn)	-12.4% (inactive)
CNCC(Cl)=NS(=O)(=O)c1ccc(C)cc1	2.08% (inactive)
OCCSCc1cc(Cl)cc(Cl)c1O	6.93% (inactive)

Source: PubChem BioAssay AID376 (PDSP, 2006)
